Data taken from PubChem BioAssay.

Test system: not listed separately
Assay: modulators of HCV replicon luciferase signal, primary screen, HCV replication inhibitor project, Huh7 cells, luciferase reporter (AID 1109);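 also: huh7 hepatoma cells harbouring a luciferase neomycin HCV replicon reporter; luciferase luminescence as measure of HCV replicon replication; test concentration not given here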
Details: 48 h, higher = more signal

Compound | z-score
[N-]=[N+]=NCc1ccccc1[C@H]1OC(c2ccc(OCCCO)cc2)=N[C@@]1(CCS(=O)(=O)c1ccccc1)C(N)=O | -0.281
COc1ccc([Si](C)(C)[C@@H]2[C@@H](CCO)O[C@]3(C(=O)N(Cc4cccc(N5C(=O)c6cccc7cccc5c67)c4)c4ccccc43)[C@H]2C)cc1 | -4.47
CC(C)CNC(=O)[C@@H]1c2ccccc2C(=O)N(Cc2cc(F)cc(C(F)(F)F)c2)[C@H]1c1ccc(CO)cc1 | -0.604
C=CCN1C(=O)[C@]2(CC=C)N=C(c3ccc(OCCCO)cc3)O[C@@H]2c2ccccc21 | -2.63
COC(=O)C1(Cc2ccccc2)C=C2C(=C(C(C)C)C(=O)C2C)CN1 (stereo not given) | -0.735
C=C(C(=O)CC[C@H](OC(=O)c1cccnc1)c1ccc(CO)o1)C(C)C | -1.43
COc1ccc(C(O)C2C=CC3C(=O)N(c4ccccc4)C(=O)C3N2Nc2ccc(C#N)cc2)c2ccccc12 (stereo not given) | -0.46
NC(=O)NCC#Cc1ccc2c(c1)[C@]1(C(=O)N2)[C@H](C(=O)Nc2nc3ccccc3s2)[C@H]2C(=O)O[C@H](c3ccccc3)[C@H](c3ccccc3)N2[C@@H]1c1ccc(O)cc1 | -0.797
COc1ccc(C#Cc2ccc3c(c2)[C@]2(C(=O)N3)[C@H](C(=O)N3CCc4cc(OC)c(OC)cc4C3)[C@H]3C(=O)O[C@H](c4ccccc4)[C@H](c4ccccc4)N3[C@@H]2c2ccc(O)cc2)cc1 | -1.21

Biological target: Left-right determination factor 2 (Homo sapiens) (UniProt O00292)
Sequence (O00292 whole entry, looked up): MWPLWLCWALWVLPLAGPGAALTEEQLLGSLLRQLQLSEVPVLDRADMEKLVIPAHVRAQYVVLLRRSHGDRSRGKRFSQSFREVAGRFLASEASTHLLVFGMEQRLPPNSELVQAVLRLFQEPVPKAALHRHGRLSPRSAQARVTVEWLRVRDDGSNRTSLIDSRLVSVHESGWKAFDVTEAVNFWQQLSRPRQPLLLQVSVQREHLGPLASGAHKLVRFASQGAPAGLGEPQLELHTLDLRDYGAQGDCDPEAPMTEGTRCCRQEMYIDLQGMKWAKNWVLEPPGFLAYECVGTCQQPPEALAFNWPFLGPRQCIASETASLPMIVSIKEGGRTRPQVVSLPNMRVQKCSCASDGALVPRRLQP
Assay: LEFTY2 binders on small-molecule microarrays, primary screen, biochemical, small-molecule microarray, 635 nm fluorescence scan (AID 1110)
Details: LEFTY2 binding, higher = more signal

Compound | composite z-score
C=CCC(OC(C)=O)[C@@H]1[C@@H](N(Cc2cc3ccccc3o2)C(=O)c2ccc(C)cc2)c2cc(OCCCO)ccc2N1C(=O)Cc1ccc2ccccc2c1 (stereo not given in full) | 0.081
COC(=O)[C@H](Cc1ccccc1)N1CC(/C=C/C2CC2)=C[C@@H]1[C@@H](O)Cc1ccccc1 | 1.04
C=C1C2CC3C(=C4C(CO[C@@H]4[C@H]4CCCN4S(=O)(=O)c4ccccc4[N+](=O)[O-])C4C(=O)N(C)C(=O)C34)CC2C(=O)N1C (stereo not given in full) | 0.0437
[N-]=[N+]=Nc1ccccc1C[C@]1(C(=O)NCc2ccccc2)N=C(c2ccc(OCCCO)cc2)O[C@H]1c1ccccc1 | -0.397
COc1ccccc1CN1C(=O)c2ccccc2[C@](Cc2ccccc2I)(C(=O)NC(C)C)[C@@H]1c1ccc(CO)cc1 | 0.242
O=C1NC(=O)C2C1C=CC(C(O)c1ccc3c(c1)OCO3)N2Nc1ccccn1 (stereo not given) | 0.324
[N-]=[N+]=NCc1ccccc1C[C@@]1(C(N)=O)N=C(c2ccc(OCCCO)cc2)O[C@@H]1c1ccccc1CN=[N+]=[N-] | 0.144
COCCCNC(=O)[C@]1(Cc2ccccc2CN=[N+]=[N-])N=C(c2ccc(OCCCO)cc2)O[C@@H]1c1ccccc1 | -0.369
COCCOC(=O)N1C(=O)[C@@]2(c3cc(C#CC4(O)CCCCCC4)ccc31)[C@H](C(=O)N1CCCCCCC1)[C@H]1C(=O)O[C@H](c3ccccc3)[C@H](c3ccccc3)N1[C@@H]2c1ccc(OCCO)cc1 | 1.52
CN(C)CCCCNC(=O)[C@H]1C[C@H]2C(=O)N3CCC[C@H]3C(=O)N2[C@H]1c1ccc(O)cc1 | -0.148
O=C1O[C@H](c2ccccc2)[C@H](c2ccccc2)N2[C@H]1[C@@H](C(=O)O)[C@]1(C(=O)Nc3ccccc31)[C@H]2c1ccc(O)cc1 | -0.274
C=CC[C@@]1(C(=O)O)N=C(c2ccc(OCCCO)cc2)O[C@@H]1c1ccccc1 | -1.5
CN1C(=O)C2C(C1=O)C1C=C(c3ccc(CO)cc3)C2C(c2cccs2)N1Cc1cccc(OC(F)(F)F)c1 (stereo not given) | 0.526
COc1cc(CO)cc(I)c1O[C@H]1C=C(C(=O)NCCO)C[C@@H](N(CC2CCCCC2)C(=O)c2ccc(C(F)(F)F)cc2)[C@@H]1O | 0.402
C=C(/C=C/CNS(=O)(=O)c1ccc(C)cc1)[C@H](O)[C@H]1CCCN1S(=O)(=O)c1ccccc1[N+](=O)[O-] | 0.77
C=CCN1C(=O)[C@@]2(O[C@@H](CCO)[C@H]([Si](C)(C)c3ccc(OC)cc3)[C@H]2C)c2cc(N3C(=O)c4ccccc4Oc4ccccc43)ccc21 | 0.163
COCCOC(=O)N1C(=O)[C@@]2(c3cc(C#CCNC(N)=O)ccc31)[C@H](C(=O)N1CCCCCCC1)[C@H]1C(=O)O[C@H](c3ccccc3)[C@H](c3ccccc3)N1[C@@H]2c1ccc(O)cc1 | 0.212
Cc1ccc(S[C@]2(C(=O)NCc3ccccc3)CC(=O)N(C(C)C)[C@@H]2c2ccc(CO)cc2I)cc1 | -1.26

Compound | composite z-score
CCOC(=O)C1=CC[C@@H](c2ccc([N+](=O)[O-])cc2)N(S(=O)(=O)c2ccc(C)cc2)[C@H]1c1ccccc1 | 0.995
COc1ccc([Si](C)(C)[C@H]2[C@H](CCn3cc([C@H](O)c4ccccc4)nn3)O[C@@]3(C(=O)N(Cc4ccc(N5CCC5=O)cc4)c4ccccc43)[C@@H]2C)cc1 | 0.656
COc1cc2c(cc1OC)CN(C(=O)[C@H]1[C@@H]3C(=O)O[C@@H](c4ccccc4)[C@@H](c4ccccc4)N3[C@@H](c3ccc(OCCO)cc3)[C@]13C(=O)Nc1ccc(C#CCCO)cc13)CC2 | 0.509
COc1ccc(NN2C(C(O)c3ccco3)C=CC3C(=O)N(C4CCCCC4)C(=O)C32)cc1 (stereo not given) | 0.519
NC(=O)N1C(=O)C2C(C1=O)C1C=C(c3ccc(CO)cc3)C2C(C2CC2)N1Cc1sc2ccccc2c1Cl (stereo not given) | 1.27
CON(C)C(=O)C=C1C[C@@H](c2cccc(Cl)c2)O[C@@H](c2cccc(Cl)c2)O1 | 0.158
O=C1O[C@@H](c2ccccc2)[C@@H](c2ccccc2)N2[C@@H](c3ccccc3OCCO)[C@]3(C(=O)Nc4ccccc43)[C@@H](C(=O)NC[C@H](O)c3ccccc3)[C@H]12 | -0.555
C=C(/C(=C/C[C@@H](OC(=O)c1ccncc1)c1ccc(OCCO)cc1)c1cc(C(=O)OC)ccc1OC)C(C)C | -0.0398
COCCOC(=O)N1C(=O)[C@@]2(c3cc(C#Cc4ccc(OC)cc4)ccc31)[C@H](C(=O)NC[C@H](O)c1ccccc1)[C@H]1C(=O)O[C@H](c3ccccc3)[C@H](c3ccccc3)N1[C@@H]2c1ccc(O)cc1 | 0.887
[N-]=[N+]=NCc1ccccc1[C@H]1OC(c2ccc(OCCCO)cc2)=N[C@@]1(CCS(=O)(=O)c1ccccc1)C(N)=O | 0.264
COc1ccc([Si](C)(C)[C@@H]2[C@@H](CCO)O[C@]3(C(=O)N(Cc4cccc(N5C(=O)c6cccc7cccc5c67)c4)c4ccccc43)[C@H]2C)cc1 | -0.385
CC(C)CNC(=O)[C@@H]1c2ccccc2C(=O)N(Cc2cc(F)cc(C(F)(F)F)c2)[C@H]1c1ccc(CO)cc1 | -0.0784
C=CCN1C(=O)[C@]2(CC=C)N=C(c3ccc(OCCCO)cc3)O[C@@H]2c2ccccc21 | 0.503
COC(=O)C1(Cc2ccccc2)C=C2C(=C(C(C)C)C(=O)C2C)CN1 (stereo not given) | -1.41
C=C(C(=O)CC[C@H](OC(=O)c1cccnc1)c1ccc(CO)o1)C(C)C | 0.584
COc1ccc(C(O)C2C=CC3C(=O)N(c4ccccc4)C(=O)C3N2Nc2ccc(C#N)cc2)c2ccccc12 (stereo not given) | -0.199
NC(=O)NCC#Cc1ccc2c(c1)[C@]1(C(=O)N2)[C@H](C(=O)Nc2nc3ccccc3s2)[C@H]2C(=O)O[C@H](c3ccccc3)[C@H](c3ccccc3)N2[C@@H]1c1ccc(O)cc1 | 0.215
COc1ccc(C#Cc2ccc3c(c2)[C@]2(C(=O)N3)[C@H](C(=O)N3CCc4cc(OC)c(OC)cc4C3)[C@H]3C(=O)O[C@H](c4ccccc4)[C@H](c4ccccc4)N3[C@@H]2c2ccc(O)cc2)cc1 | 0.388
